This is an account of results in the supplement of paper PMC12494721.

Structures are written as SMILES. Where a name gives a salt, the structure may show the parent alone.

In the assay the test system is Klebsiella aerogenes DSM 30053. In words: growth (OD595) fold change vs plate DMSO controls (fold change (ratio)); higher = more growth. To be noted: incubation time: 27 h, anaerobic, 37 °C. Put shortly:
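Growth is calculated as fold change against the median of the DMSO control wells on each plate. Readings at 595 nm from anaerobic mGAM cultures (96-well, 27 h, 37 °C) were blank-subtracted, background-corrected with 20 µM compound solutions in water, and converted to OD by a calibration factor of 5. Fold changes above 1.5 were recorded as NA, and results are means of 2 biological replicates.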
Turning to `Cc1ccc(-c2ncc(Cl)cc2-c2ccc(S(C)(=O)=O)cc2)cn1` [Etoricoxib] (20 µM), the growth amounted to 1.14.
For the compound `CNC(=O)OCc1cccc(COC(=O)NC)n1` [Pyricarbate] (20 µM), the growth worked out at 1.03.
Turning to `N#Cc1cc(NC(=O)C(=O)O)c(Cl)c(NC(=O)C(=O)O)c1` [Lodoxamide] (20 µM), the growth stood at 1.01.
Turning to `CNC1(C)C2CCC(C2)C1(C)C` (configuration not stated) [Mecamylamine hydrochloride] (20 µM), the growth turned out to be 1.02.
Regarding `CCOC(=O)[C@H](CCc1ccccc1)N[C@@H](C)C(=O)N(CC(=O)O)C1Cc2ccccc2C1` [Delapril Hydrochloride] (20 µM), the growth stood at 0.982.
The value for `CN1[C@@H]2CC[C@H]1C[C@@H](OC(c1ccccc1)c1ccccc1)C2` [Benztropine mesylate] (20 µM) was 0.975; that for `C[N+]1(CCCCC[N+]2(C)CCCC2)CCCC1` [Pentolinium bitartrate] (20 µM) was 1.01.
For `CC(=O)Oc1cc(C(F)(F)F)ccc1C(=O)O` [Triflusal] (20 µM), the growth is 0.952.
For `COc1ccc2cc(CCC(C)=O)ccc2c1` [Nabumetone] (20 µM), the growth was determined as 1.01.
As to `CN1C(=O)CC(c2ccccc2)C1=O` (configuration not stated) [Phensuximide] (20 µM), the growth amounted to 0.996.
`CC(N)CCCC(C)(C)O` (configuration not stated) [Heptaminol hydrochloride] (20 µM): the growth came out at 0.998.
Turning to `CN(C)CCOC(c1ccc(Cl)cc1)c1ccccn1` (configuration not stated) [Carbinoxamine maleate salt] (20 µM), the growth came out at 0.985.
The value for `C=CCN1CCCC1CNC(=O)c1cc2nn[nH]c2cc1OC` (configuration not stated) [Alizapride hydrochloride] (20 µM) was 1.05; that for `CC1(C)O[C@@H]2C[C@H]3[C@@H]4C[C@H](F)C5=CC(=O)C=C[C@]5(C)[C@H]4[C@@H](O)C[C@]3(C)[C@]2(C(=O)CO)O1` [Flunisolide] (20 µM) was 1.03; that for `C=CC(N)CCC(=O)O` (configuration not stated) [Vigabatrin hydrochloride] (20 µM) was 1.17.
As to `CC(N)C12CC3CC(CC(C3)C1)C2` (configuration not stated) [Rimantadine hydrochloride] (20 µM), the growth came out at 0.955.
`O=C(O)c1cc(-c2ccc(F)cc2F)ccc1O` [Diflunisal] (20 µM): the growth was 0.985.
For the compound `OC[C@H]1O[C@@H](O[C@@H]2[C@@H](CO)OC(O)(CO)[C@H]2O)[C@H](O)[C@@H](O)[C@H]1O` (mixture of isomers) [Lactulose] (50 µM), the growth is 1.01.
`COc1ccc2c3c1O[C@H]1C[C@@H](O)C=C[C@@]31CCN(C)C2` [Galanthamine hydrobromide] (20 µM): the growth worked out at 1.04.
On to `O=C(CCNNC(=O)c1ccncc1)NCc1ccccc1` [Nialamide] (20 µM), for which the growth was 1.02.
For `CC(C)OC(=O)C(C)(C)Oc1ccc(C(=O)c2ccc(Cl)cc2)cc1` [Fenofibrate] (20 µM), the growth was 1.04.
For `Cc1ccc2c(c1)c1c3n2CCNC3CCC1` (configuration not stated) [Pirlindole mesylate] (20 µM), the growth is 0.98.
The value for `CC[N+](C)(C)Cc1ccccc1Br` [Bretylium tosylate] (20 µM) was 1.06.
The value for `COC(=O)[C@H](Cc1ccccc1)NC(=O)[C@H](CC(=O)O)NCCCc1ccc(OC)c(O)c1` [Advantame] (50 µM) was 0.999.
Consider `O=C(c1cc(O)c(O)c(O)c1)c1ccc(O)c(O)c1O` [Exifone] (20 µM), for which the growth is 0.934.
Take `COc1cc(N)cn[n+]1-c1ccccc1` [Amezinium metilsulfate] (20 µM): the growth was 1.08.
Consider `CN[C@@H]1[C@@H](O[C@H]2O[C@H](CO)[C@@H](N)[C@H](O)[C@H]2O)OC2C[C@@H](N)[C@@H](O[C@H]3[C@H](O)[C@@H](O)[C@H](N)C[C@@H]3N)OC2[C@@H]1O` (some centres not stated) [Apramycin] (20 µM), for which the growth was determined as 0.996.
The figure for `COc1ccc2[nH]c([S+]([O-])Cc3ncc(C)c(OC)c3C)nc2n1` (configuration not stated) [Tenatoprazole] (20 µM) is 1.04; for `CCCCC(=O)O[C@H]1CC[C@H]2[C@@H]3CCc4cc(O)ccc4[C@H]3CC[C@]12C` [Estradiol Valerate] (20 µM) it is 0.996.
The figure for `O=C(O)CCc1nc(-c2ccccc2)c(-c2ccccc2)o1` [Oxaprozin] (20 µM) is 0.984.
As for `CC(C)(C)NC[C@H](O)c1ccc(O)c(CO)c1` [Levalbuterol hydrochloride] (20 µM), the growth worked out at 1.01.
The value for `COc1ccc(C(=O)c2ccc(C)cc2)c(O)c1` [Mexenone] (20 µM) was 0.378.
